# Laboratory results published in PubChem BioAssay AID1490 (National Center for Advancing Translational Sciences (NCATS), 2009).
# Among all 310,000 compounds or so, about 11,000 (3.5%) were called active. Another 4% or so got no clear call; they are omitted. The list comes from a sample in which actives are over-represented; it also holds similar structures and randomly drawn compounds. Unmarked numbers belong to inactive results. Calls follow the shape of the dose curve; as a rule, active = well fitted inhibition curve with a large enough effect; inconclusive = small, poorly fitted or top-dose-only effect, or another doubt; inactive = no such curve, though single readings can be large or run the other way.
# Target: 4'-phosphopantetheinyl transferase ffp (Bacillus subtilis) (UniProt Q9F4F7)
# Assay: qHTS Assay for Inhibitors of Bacillus subtilis Sfp phosphopantetheinyl transferase (PPTase);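 also: the enzyme is Sfp with the accession as filed and its product quenches rhodamine fluorescence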;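 as to largest response in the series, negative = inhibition: 0% = enzyme reaction without inhibitor and -100% = no enzyme wells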
# Conditions: Biochemical Sfp PPTase activity
# Method in brief: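 Compounds were incubated with enzyme (final 15 nM) for 15 min at room temperature before substrate addition started the reaction. Fluorescence at 525 nm excitation, 598 nm emission was recorded immediately and after 30 minutes.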
# Potency is read from the fitted curve at half-maximal effect.
SMILES,"largest response in the series, negative = inhibition [%]",Potency
S=c1ccc2ccccc2[nH]1,-21.1,
COc1ccc(NC(=O)c2sc3nc(C)nc(N4CCN(c5ccccn5)CC4)c3c2C)c(OC)c1,-8.26,
COc1ccc(-c2c(C#Cc3ccccc3)c3ccccc3n2C)cc1,-20.7,
Cc1cccc(CNc2ccnc(-c3cccnc3)n2)c1,,79.4 µM (active)
CNS(=O)(=O)c1ccc(NC(=O)Nc2ccc3c(c2)OCO3)cc1,-9.71,
O=C(c1c(F)cccc1Cl)N1CCN(c2ccccn2)CC1,2.71,
CCOc1ccc(NC(=S)NC(=O)/C=C/c2ccc(OC)cc2)c([N+](=O)[O-])c1,,70.8 µM (active)
O=C(C[n+]1cc(Br)cc2ccccc21)c1ccc(F)cc1,4.07,
c1ccc2c(C[n+]3csc4ccccc43)cccc2c1,,44.7 µM (active)
CCOc1ccc(-c2nnn(CC(=O)N3CCN(c4ccc(OC)cc4)CC3)n2)cc1OCC,20.4,
Cc1cccc(N=C2NN=C(c3c[nH]c4ccccc34)CS2)c1,-49.9,
Nc1ccccc1SC(C[N+](=O)[O-])c1ccccc1 (stereo not drawn),,7.94 µM (active)
Cc1cc(Cl)ccc1C(=O)C1CCCN(C(=O)c2nonc2C)C1 (stereo not drawn),1.34,
CCC1OC(c2ccc([N+](=O)[O-])cc2)=Nc2ccccc21 (stereo not drawn),-5.21,
C[C@H]1Cc2c(COc3ccccc3)nc3c(c2CO1)CN(C(=O)NCc1ccco1)CC3,2.41,
COc1ccc(-n2ncc3c2CC(C)(C)CC3NC(=O)CCc2c(C)nn(C)c2C)cc1 (stereo not drawn),11.2,
Cc1ccc(S(=O)(=O)NNC(=O)/C=C/c2cccc(F)c2)cc1,9.18,
COCCN1CCn2c(nc3cc(NS(C)(=O)=O)ccc32)C1,11.6,
CC/C=C\C/C=C\C/C=C\C/C=C\C/C=C\C/C=C\CCC(=O)NC(C)C(=O)O (stereo not drawn),-29.1,
NC(=O)CC[C@@H]1NC(=O)[C@H](CO)NC(=O)c2cc([N+](=O)[O-])cc(I)c2NCC[C@@H](C(N)=O)NC1=O,-7.09,

SMILES,"largest response in the series, negative = inhibition [%]",Potency
FCOC(C(F)(F)F)C(F)(F)F,11.5,
O=C1/C(=C\c2ccsc2)NC(=S)N1c1ccccc1,4.5,
COc1ccc(CCNC(=O)Cc2ccc(C)cc2)cc1OC,,39.8 µM (active)
O=C(/C=C/c1cccc([N+](=O)[O-])c1)N1CCN(Cc2ccccc2)CC1,2.23,
O=C(Nc1cc(C(F)(F)F)ccc1Cl)c1cc(C2CC2)on1,15.4,
N#Cc1ccsc1NC(=O)CN1CCN(S(=O)(=O)c2cc(Cl)ccc2Cl)CC1,-21.5,
CCN1CCN(CCNC(=O)c2ccc(/C=C3/Sc4ccccc4N(Cc4cccc(C)c4)C3=O)cc2)CC1,,39.8 µM (active)
O=C1CC(Sc2ncn[nH]2)C(=O)N1c1ccccc1 (stereo not drawn),,56.2 µM (active)
CN(Cc1ccccc1)S(=O)(=O)c1nnc(NC(=O)c2ccccc2F)s1,16.4,
Cc1occc1C(=O)NC1CCCN(Cc2ccc(CC(C)C)cc2)C1 (stereo not drawn),10,
CC(C)(C)C(=O)NC1CC2CCCC(C1)N2C(=O)Nc1ccccc1F (stereo not drawn),15.8,
CC(C)(C)C(=O)CSc1nc2ccccc2o1,7.38,
C=CCNC(=S)N/N=C/c1ccc(C)s1,10,
CCOc1ccc(C(=O)Nc2c3c(nn2-c2ccccc2)CS(=O)(=O)C3)cc1,11.5,
COc1cc(C(=O)NCc2ccncc2)cc(Br)c1OCc1ccccc1,4.37,
O=[N+]([O-])c1ccc(N2CCSCC2)cc1O,17.8,
CCC(=O)Nc1nc(C)c(C(=O)Nc2cccc(Cl)c2)s1,8.26,
O=C(Nc1nnc(S(=O)(=O)N2CCOCC2)s1)c1cccc(Br)c1,19.1,
COc1ccc(C(=O)CC(=O)C(=O)Nc2cc([N+](=O)[O-])ccc2OC)cc1,1.31,
Cc1ccc(NS(=O)(=O)c2ccc(N/N=C/c3ccccc3OCC(=O)O)c([N+](=O)[O-])c2)c(C)c1,,79.4 µM (active)

SMILES,"largest response in the series, negative = inhibition [%]",Potency
O=C(NCc1cc(F)cc(C(F)(F)F)c1)C1CCC(=O)N(C2CCCC2)C1 (stereo not drawn),6.77,
O=C(Cc1ccc(Br)cc1)NCCN1CCOCC1,14.6,
Cc1nn2c(c1-c1ccccc1)N=C(c1ccco1)CC2c1ccccc1 (stereo not drawn),,15.8 µM (active)
NNc1nnc(NN)c2ccccc12,,89.1 µM (active)
COc1cc(CNC2CCCC2)c(Br)cc1OCc1ccccc1,9.9,
CCN1CCN(C(=O)C2CCN(S(=O)(=O)c3cc(Cl)ccc3Cl)CC2)CC1,7.6,
CNC(=O)c1c(NC(NC(=O)c2ccco2)C(=O)c2ccc(Cl)cc2)sc2c1CCCC2 (stereo not drawn),,25.1 µM (active)
CC(=O)c1cccc(NC(=O)C2CCN(C(=O)c3ccccc3Cl)CC2)c1,-3.58,
O=C(O)CSc1nnc(-c2ccc3c(c2)OCO3)n1-c1ccccc1,30.8,
Cc1ccc(-c2c3c(=O)n(C)c(=O)n(C)c3cn2-c2ccccc2O)cc1,,56.2 µM (active)
CC(C)(C)OC(=O)NCCCCC1=CC2=CC(=O)C(C)(OC(=O)c3cccs3)C(=O)C2=CO1 (stereo not drawn),-1.92,
CCOC(=O)N1CCN(C(=O)C(C)NC(=O)c2ccco2)CC1 (stereo not drawn),26.5,
O=C(CSc1ncn[nH]1)Nc1nsc(-c2ccccc2)n1,9.26,
O=C(NCc1ccc(Cl)cc1)c1cc(=O)nc2sc(-c3ccccc3)nn12,1.8,
COc1ccc(-c2nc3c(s2)CCc2onc(-c4ccc(OC)cc4)c2-3)cc1,4.62,
COc1ccccc1NC(=O)CCN1CCN(c2ccc(Cl)cc2)CC1,3.28,
c1ccc(-c2cc(-c3ccccc3)[nH]n2)cc1,4.07,
CCc1ccc2[nH]c(=O)c(Cc3ccccc3)c(O)c2c1,0.106,
